Where “and” joins values, the source holds several entries; their conditions need not be identical. Identical values can stand only once. Compounds without any hit were thinned out: in the full panel of roughly 83,000, 20% have a hit.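 Percent growth is the endpoint: 0 to 100 indicates growth inhibition (40 means 60% inhibition), 0 means no net growth, and negative values indicate cell death.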 Calls of active or inactive are those of the source. The calls were made as follows: active = growth percent below 10; inactive = the rest.
Tests used:
Test in all cases: NCI-60 one-dose screen, 48 h (100 = growth as untreated, 0 = no growth, -100 = all killed)
Conditions in all cases: 10 µM unless noted
[1] = system: T-47D breast
[2] = system: BT-549 breast
[3] = system: MDA-MB-435 melanoma
[4] = system: SW-620 colon
[5] = system: MCF7 breast
[6] = system: HCT-116 colon
[7] = system: HCC-2998 colon
[8] = system: KM12 colon
[9] = system: MDA-MB-468 breast

Measured: growth

CC(=O)c1c(N)c(C#N)cn1-c1ccc(Cl)cc1Cl
inactive: [1] 95.1% | [2] 104% | [3] 102% | [4] 102% | [5] 100% | [6] 99.1% | [7] 114% | [8] 95.8% | [9] 97.1%

Cc1ccc(C(SCCNCc2cc(N(C)C)ccn2)(c2ccccc2)c2ccccc2)cc1
active: [1] -39% | [2] -51.8% | [3] -75.4% | [4] -79.4% | [5] -80.5% | [6] -80.5% | [7] -93.8% | [8] -40.1% | [9] -69.5%

Cc1ccc([C@H]2C(C(=O)c3ccc(Cl)cc3)C3(N[C@@H]2c2ccccc2)C(=O)Nc2ccccc23)cc1 (stereo not given in full)
active: [9] 1.9%
inactive: [1] 14.3% | [2] 50.7% | [3] 26.8% | [4] 29.9% | [5] 16% | [6] 14% | [7] 23.7% | [8] 25.9%

O=C(c1ccc(Cl)cc1)c1ccc(OCCCN2CCN(c3ccncc3)CC2)cc1
inactive: [1] 29% | [2] 26.9% | [3] 41.4% | [4] 19.5% | [5] 13.6% | [6] 17.4% | [7] 64.9% | [8] 57.9%
active: [9] -16.8%

CN(C)CCn1c2ccccc2c2nc3cc4ccccc4cc3nc21
inactive: [1] 45.3% | [2] 52.8% | [9] 23.7%
active: [3] -67% | [4] -58.3% | [5] -9.03% | [6] -61.4% | [7] -82.1% | [8] 4.87%

Cn1cc(-c2cc(N)n3nc(-c4cn(C)c5ccc(Cl)cc45)cc3n2)c2ccccc21
inactive: [1] 101% | [2] 118% | [3] 101% | [4] 114% | [5] 98.8% | [6] 104% | [7] 105% | [8] 109% | [9] 96.4%

Cn1cc(-c2nnc(N)nc2-c2c[nH]c3ccc(Br)cc23)c2cc(Br)cnc21
inactive: [1] 47.7% | [2] 50.2% | [3] 33.6% | [4] 75.1% | [5] 29.8% | [6] 44.8% | [7] 72.7% | [8] 49.3% | [9] 25%

CC(C)C(C(=O)O)n1c(O)c(/C=C2/C=c3cc4c(cc3=NC2=O)OCO4)sc1=S (stereo not given)
inactive: [1] 103% | [2] 111% | [3] 107% | [4] 108% | [5] 90.4% | [6] 108% | [7] 110% | [8] 103% | [9] 101%

Cn1cc(-c2nnc(N)nc2-c2c[nH]c3ccccc23)c2cccnc21
inactive: [1] 44.6% | [2] 34.7% | [4] 16.5% | [5] 22.5% | [6] 18.2% | [7] 81% | [8] 17.2% | [9] 33.4%
active: [3] -28.9%

O=C1/C(=C/C2=Cc3ccccc3OC2)SC(=S)N1c1ccccc1F
inactive: [1] 95% | [2] 77.8% | [3] 108% | [4] 112% | [5] 78.4% | [6] 96.4% | [7] 109% | [8] 102% | [9] 99%

O=C1NC(=O)/C(=C/c2ccccc2OCc2cc3ccccc3nc2Cl)S1
inactive: [1] 75.3% | [2] 78.7% | [3] 101% | [4] 109% | [5] 74.3% | [6] 108% | [7] 114% | [8] 85.2% | [9] 80.6%

C#CCOc1ccc(/C=N/Nc2nc(-c3ccc(Cl)cc3)cs2)cc1OC
inactive: [1] 18.5% | [2] 36% | [3] 44.1% | [4] 82.2% | [5] 21.8% | [6] 48.1% | [7] 90.3% | [8] 61.8% | [9] 42.1%

O=c1oc2ccccc2cc1-c1csc(N=Nc2c(O)[nH]c3ccc(Cl)cc23)n1
inactive: [1] 93.6% | [2] 104% | [3] 106% | [4] 109% | [5] 81.4% | [6] 106% | [7] 103% | [8] 103% | [9] 106% and 94.5%

OCNc1ccc(-n2cnc3cc(-c4ccc(O)cc4)ccc32)cc1C(F)(F)F
inactive: [1] 23.8% | [2] 24% | [4] 27.1% | [5] 10.1% | [6] 22.6% | [7] 43.4% | [9] 27.7%
active: [3] 7.66% | [8] 4.46%

Cc1ccc(-n2c(-c3cc4ccccc4nc3Cl)noc2=O)cc1
inactive: [1] 63.9% | [2] 81.1% | [4] 68.9% | [5] 64.5% | [6] 86% | [7] 90.9% | [8] 55% | [9] 16.2%
active: [3] 6.44%
